# FUS suppressor: qHTS for Suppressors of FUS Proteinopathy: Primary screen using FUS-linked yeast assay. S. cerevisiae FUS-expressing, growth rescue, OD600, 24 h. Potency, µM (doses to about 76.6 µM), usual class: activators. 0.24% of 390,000 active;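 note: plate controls were DMSO vehicle for no effect and reference control for full effect; nearly all actives have a fitted effect of over 55% in size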
#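 Steps: raffinose overnight preculture; dilution to OD 0.005 in 2% galactose minimal medium; compound addition (concentration series); 24hr at 30C, 99% humidity; absorbance read at 600 nm.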
# TDP-43 yeast inh: qHTS of TDP-43 Inhibitors | TDP-43 expressing yeast growth rescue, BacTiter-Glo, 24 h | 1.8% of 410,000 active | Potency, µM (doses to about 46.1 µM), inactives show at the highest dose growth rescue (activation), usual class: activators; note: % of control where 0% means no effect; nearly all actives have a fitted effect of over 50% in size
#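 Galactose-induced TDP-43 yeast, OD600=0.02, compound pinned; 24 hr, 30 deg C; BacTiter-Glo luminescence for growth. Inhibitors of TDP-43 toxicity read as activators.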
# Mito fusion yeast: qHTS Assay for Small Molecule Inhibitors of Mitochondrial Division or Activators of Mitochondrial Fusion; 0.23% of 320,000 active; AID 485298, 2010; Potency, µM (titrated, usually from 46.1 µM), without a hit: top-dose growth rescue (activation), usual class: activators; S. cerevisiae fusion-defective mutant growth rescue, CellTiterGlo 48 h; note: % of control where 0% means no effect; nearly all actives have a fitted effect of over 45% in size
#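 Temperature-sensitive fusion-defective S. cerevisiae (e.g. fzo1-1, mgm1-5) were grown with compound in YPEG medium (3% ethanol, 3% glycerol) for 48 hours at 37C. Growth rescue was measured as viability by CellTiterGlo luminescence after 10 minutes at ambient.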
# aSyn rescue: qHTS of alpha-syn Inhibitors. Potency, µM (top dose mostly 46.1 µM), without a hit: top-dose growth rescue (activation), most hits filed as activators. AID 652106, 2013. Yeast expressing alpha-synuclein, growth rescue, BacTiter-Glo, 24 h. 0.14% of 370,000 active; note: % of control where 0% means no effect; nearly all actives have a fitted effect of over 65% in size
#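 Screening used galactose-induced yeast with toxic alpha-synuclein levels, exposed to compound for 24 hr at 30 deg C. Cell growth, read with BacTiter-Glo luminescence, gave the measured signal.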
# Abeta yeast res: qHTS for compounds that reverse cellular toxicity of Amyloid beta (A-beta) peptide in yeast: Primary Screen | yeast expressing A-beta42, growth rescue, OD600, 48 h; response scale: 0% DMSO, 100% iron-clioquinol control | Potency, µM (highest dose often 46.1 µM), most hits filed as activators | 0.063% of 410,000 active | AID 1347071, 2019; note: nearly all actives have a fitted effect of over 55% in size
#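 Yeast A-beta toxicity model in growth medium with pinned compounds, 48 h at 30 C; growth read as absorbance at 600 nm. Normalized to FeCl3/clioquinol equimolar mix (positive) and DMSO (negative).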
# The depositor's hits bear a star; i = inactive; ? = inconclusive; . = no result given. In the library only some 2.2% were active in any assay of this set; here they are far more common. Calls come from the whole dose curve; as a rule, active = well fitted curve in the direction sought with a large enough effect; inconclusive = small, poorly fitted or top-dose-only effect, or another doubt; inactive = no such curve, though single readings can be large; an effect the other way counts as inactive or inconclusive. Potency is the fitted concentration of half-maximal effect.
SMILES,FUS suppressor,TDP-43 yeast inh,Mito fusion yeast,aSyn rescue,Abeta yeast res
Cc1cc(C)cc(C(=O)NCC(=O)OCC(=O)NC2CC2)c1,i,-14%,.,-11%,i
COc1ccc2c(c1)CC/C(=C\c1ccc(C)o1)C2=O,i,18µM*,6%,-1%,i
CC(=O)N1CCOc2cc(S(=O)(=O)N(C)Cc3ccccc3)c(Cl)cc21,i,12%,.,1%,i
Cc1cc(C(=O)Nc2ccc(Cl)cc2)n(-c2ccccc2)n1,i,?,-12%,-1%,i
CCOC(=O)CC(=O)CSc1nc2c(cc1C#N)CCCCCC2,11µM*,18%,4%,-3%,i
O=c1c2c3c(sc2ncn1-n1cccc1)CCCCC3,i,13µM*,23%,7%,i
O=C1ON=C(c2ccccc2)/C1=C/c1ccc(OS(=O)(=O)c2ccccc2)cc1,.,13µM*,-8%,6%,i
CC(C)C[C@H]1COCCS(=O)(=O)N1Cc1cccc(Cl)c1,i,?,.,1%,i
Fc1ccc(C[n+]2csc3ccccc32)cc1,.,28µM*,2%,-9%,i
Cc1cccc(C)c1NC(=O)C(c1ccncc1)n1c(=O)c(-c2cc3ccccc3[nH]2)nc2ccccc21 (stereo not drawn),?,14µM*,.,5%,i
COc1ccccc1-c1noc(-c2cccnc2)n1,i,11µM*,4%,4%,i
COC(=O)Oc1ccc(/C=C/C(=O)OC(C)C)cc1OC(=O)OC,i,14µM*,7%,-12%,i
O=C(CCC(=O)OCc1ccc(Br)cc1)Nc1ccccc1,i,7.1µM*,3%,4%,i
COc1cccc(-c2cccc(-c3nc(C(=O)NCc4ccc5c(c4)OCO5)cc4c3[C@H](CCO)N(S(=O)C(C)(C)C)C4)c2)c1 (stereo partly drawn),20µM*,-19%,.,-53%,i
O=C(/C=C/c1ccccc1)N1CCC(c2ccccc2)C1 (stereo not drawn),.,11µM*,17%,10%,i
Cc1ccc(OCC(=O)NCCCNC(=O)c2cnccn2)cc1C,i,-14%,6%,0%,i
CNC(=O)COc1ccc(C=O)cc1OC,i,-11%,-6%,0%,i
Cc1c(CC(=O)N2CCN(C(=O)C3COc4ccccc4O3)CC2)c(=O)oc2cc(O)cc(O)c12 (stereo not drawn),18µM*,-7%,-5%,-18%,i
CC(C)NS(=O)(=O)c1ccc(OCC(=O)N2CCN(c3ccccc3F)CC2)cc1,i,-2%,.,.,i
Cc1ccc(-c2cc(-c3nnc(SCC(=O)N4CCOCC4)n3N)[nH]n2)cc1,i,.,.,.,.
O=c1oc(-c2cccs2)nc2sc3c(c12)CCCC3,i,-20%,0%,-15%,i
O=C(NCc1ccc(Cl)cc1)c1ccc(Cl)cc1[N+](=O)[O-],i,4%,5%,2%,i
O=C(NCCc1ccccc1)c1ccc(Cl)cc1[N+](=O)[O-],i,11µM*,29%,2%,i
COc1cccc(CNC(=O)C(=O)NCC(c2cccs2)S(=O)(=O)c2cccs2)c1 (stereo not drawn),i,10%,.,.,i
CN(C)c1ccc(C(CNC(=O)c2ccccc2)c2c[nH]c3ccccc23)cc1 (stereo not drawn),11µM*,3%,?,-1%,i
COc1ccccc1CNC(=O)C(C)n1c(=O)cc(-c2ccccc2)c2c(C)nn(C)c21 (stereo not drawn),?,16µM*,.,.,i
